{"source": "PubChem BioAssay (NCATS)", "note": "Inconclusive results are not listed. The source made the active and inactive calls. Calls follow the shape of the dose curve; as a rule, active = well fitted curve in the direction sought with a large enough effect; inconclusive = small, poorly fitted or top-dose-only effect, or another doubt; inactive = no such curve, though single readings can be large or run the other way. % is scaled to controls: 0 for no effect and ±100 for the full control effect; potency is read from the fitted curve at half-maximal effect.", "data": [{"test": "qHTS Assay for Identifying Gametocytocidal Compounds (AID 743244);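 as to max response: actives lower the fluorescent signal which means gametocytes are killed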", "conditions": "P. falciparum 3D7 stage III-V gametocytes, alamarBlue, 72 h; max response: stronger effect = lower value", "outline": "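P. falciparum 3D7 stage III–V gametocytes (20,000 cells/well) were exposed to compounds for 72 h at 37 °C, 5% CO2. AlamarBlue was then added for 24 h; decreased resorufin fluorescence (Ex 525/Em 598 nm) indicated loss of viability.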", "values": [{"smiles": "CO/N=C(\\C(=O)N[C@@H]1C(=O)N2C(C(=O)O)=C(CSc3nc(=O)c(O)nn3C)CSC12)c1csc(N)n1", "note": "(some centres not stated)", "max response": "32.5% (inactive)"}, {"smiles": "CN(CC[C@@H](Oc1ccc(C(F)(F)F)cc1)c1ccccc1)CC(=O)O", "max response": "25.4% (inactive)"}, {"smiles": "NCCCCN=C(N)N", "max response": "3.59% (inactive)"}, {"smiles": "N#CC(=C(\\N)Sc1ccccc1N)/C(C#N)=C(/N)Sc1ccccc1N", "max response": "14.1% (inactive)"}, {"smiles": "CC1=C(/C=C/C(C)=C/C=C/C(C)=C\\C(=O)O)C(C)(C)CCC1", "max response": "17.8% (inactive)"}, {"smiles": "Nc1nc2ccc(Cl)cc2c2nc(-c3ccco3)nn12", "max response": "-3.79% (inactive)"}, {"smiles": "CC1=C(C(=O)O)N2C(=O)[C@@H](NC(=O)C(N)C3=CCC=CC3)[C@H]2SC1", "note": "(some centres not stated)", "max response": "5.72% (inactive)"}, {"smiles": "[Li+]", "max response": "24.7% (inactive)"}, {"smiles": "NC(=O)c1cc[n+](CC2=C(C(=O)O)N3C(=O)[C@@H](NC(=O)[C@@H](c4ccccc4)S(=O)(=O)[O-])[C@H]3SC2)cc1", "max response": "7.28% (inactive)"}, {"smiles": "Nc1ncnc2c1nc(Br)n2C1OC2COP(=O)(O)O[C@@H]2C1O", "note": "(some centres not stated)", "max response": "31.4% (inactive)"}, {"smiles": "CC(C)(C)c1ccc(/C=C/C(=O)Nc2ccc3c(c2)OCCO3)cc1", "max response": "13.4% (inactive)"}, {"smiles": "CC(=O)[C@H]1CCC2C3CC=C4C[C@@H](OS(=O)(=O)O)CC[C@]4(C)C3CC[C@@]21C", "note": "(some centres not stated)", "max response": "21.2% (inactive)"}, {"smiles": "NC(N)=[N+]1CCc2ccccc2C1", "max response": "-3.89% (inactive)"}, {"smiles": "COc1ccc2c(c1)c(CC(=O)O)c(C)n2Cc1ccc(Cl)cc1", "max response": "-11.4% (inactive)"}, {"smiles": "Cn1cc(C(=O)OCC2CCN(CCNS(C)(=O)=O)CC2)c2ccccc21", "max response": "28.9% (inactive)"}, {"smiles": "CC1CCN(CC[C@H]2CCCN2S(=O)(=O)c2cccc(O)c2)CC1", "max response": "10.9% (inactive)"}, {"smiles": "NCCS(=O)O", "max response": "18% (inactive)"}, {"smiles": "CC(=O)O[C@H]1CC2(C)[C@@H](C[C@@H](O)[C@H]3[C@@]4(C)CC[C@@H](O)[C@@H](C)[C@@H]4CC[C@@]32C)C1=C(CCC=C(C)C)C(=O)O", "note": "(some centres not stated)", "max response": "12.4% (inactive)"}, {"smiles": "COc1cc(C(O)C(=O)O)ccc1O", "note": "(configuration not stated)", "max response": "20.3% (inactive)"}, {"smiles": "O=C(O)C1CCCNC1", "note": "(configuration not stated)", "max response": "20.9% (inactive)"}, {"smiles": "COC(=O)C(C)(N)Cc1ccc(O)cc1", "note": "(configuration not stated)", "max response": "7.17% (inactive)"}, {"smiles": "N[C@@H](CS(=O)O)C(=O)O", "max response": "27.3% (inactive)"}, {"smiles": "Cc1cc2c(cc1Cl)N(C(=O)Nc1ccnc3ccccc13)CC2", "max response": "6.93% (inactive)"}, {"smiles": "Nc1nc2[nH]c(=O)cnc2c(=O)[nH]1", "max response": "4% (inactive)"}, {"smiles": "CC(C)NCC(O)COc1ccc(CC(N)=O)cc1", "note": "(configuration not stated)", "max response": "27.5% (inactive)"}, {"smiles": "CNc1cc(NS(=O)(=O)c2ccc(N)cc2)nc(NC)n1", "max response": "12.8% (inactive)"}, {"smiles": "CCCOC(=O)c1c(-c2ccccc2)nc(CC)c(C(=O)SCC)c1CCC", "max response": "9.8% (inactive)"}, {"smiles": "CC(C)[C@@H]1CC[C@@H](C)C[C@@H]1P(=O)(c1ccccc1)c1ccccc1", "max response": "7.79% (inactive)"}, {"smiles": "CC(=O)N[C@@H](Cc1c[nH]c2ccccc12)C(=O)OCc1cc(C(F)(F)F)cc(C(F)(F)F)c1", "max response": "12% (inactive)"}, {"smiles": "CCCCCCCCCC(=O)NC(CN1CCOCC1)[C@H](O)c1ccccc1", "note": "(some centres not stated)", "Potency": "3.55 µM (active)"}, {"smiles": "NCC(O)(CS(=O)(=O)O)c1ccc(Cl)cc1", "note": "(configuration not stated)", "max response": "-5.75% (inactive)"}, {"smiles": "NCCCNCCCCNCCCN", "max response": "28.9% (inactive)"}]}]}
